Structures are written as SMILES. Inconclusive results are not listed. Entries that show only a call come without a potency. Calls of active or inactive are those of the source. Calls come from the whole dose curve; as a rule, active = well fitted inhibition curve with a large enough effect; inconclusive = small, poorly fitted or top-dose-only effect; inactive = flat fitted curve, though single readings scatter.
Potency is the fitted concentration of half-maximal effect.

The nature of the assay: qHTS to identify inhibitors of the type 1 interferon - major histocompatibility complex class I in skeletal muscle: primary screen against the NCATS Pharmaceutical Collection (AID 1347407). The following applies: human skeletal muscle cells, IFN-b-induced MHC-I HiBiT luminescence, 24 h; series mostly up to 45.9 µM. An excerpt:
Assay Submitter (PI): Travis B. Kinder Ph.D. & James Inglese Ph.D.
Assay Development and Screening Technology Laboratory (ADST)
National Center for Advancing Translational Sciences (NCATS), Rockville, MD
National Institute of Health (NIH), Bethesda, Maryland
Idiopathic inflammatory myopathies, collectively referred to as myositis, are a group of rare autoimmune diseases characterized by skeletal muscle inflammation, weakness, and usually accompanied by systemic pathologies of the skin, lungs, or vasculature. Current immunosuppressive therapies and glucocorticoids are often not curative and are accompanied by harsh side effects, especially in children with juvenile myositis. We initiated a drug repurposing and development program to identify more targeted, less toxic therapeutics to treat myositis. Although its cause is not known, muscle from a subset of patients have an abundance of the inflammatory type 1 interferon (IFN) and a down-stream product major histocompatibility complex class I (MHC class I), which are both thought to contribute to damage and weakness. We conducted quantitative high throughput screening on 6,576 compounds (4,679 unique) through a series of cell-based assays to identify those that inhibit the IFN-stimulated expression of MHC class I in muscle precursor cells (myoblasts). The compound identification and evaluation strategy utilized a primary screen with reporter-tagged MHC class I in genome-engineered myoblasts, ATP content counter screen for viability, HLA-ABC immunofluorescence secondary screen, and HLA-B RT-qPCR tertiary screen.
The primary screen utilized CRISPR/Cas9 genome-engineering of immortalized human myoblasts, C25cl48, where a pro-luminescent reporter HiBit was fused to the C-terminus of endogenous MHC class I allele HLA-B*08:01 (HLA-B HiBit myoblasts). HiBit is an 11 amino acid fragment of NanoLuc luminescent reporter (Promega Corporation), and when complexed to the larger LgBit fragment, the reconstituted enzyme produces light in the presence of furimazine substrate (Schwinn et al., 2018). Briefly, HLA-B HiBit myoblasts were plated into 1536-well plates, treated with 4.0 ng/ml human IFN-beta and 2,816 compounds from the NCATS Pharmaceutical Collection (NPC) that contains all drugs approved in the US, EU, and Japan (Huang et al., 2011) in an 8-point, 1:5 titration with a high final concentration of 46 uM. After 24 hrs of treatment, cells were assayed by Nano-Glo HiBiT Lytic Detection System (Promega) and luminescence measured by a ViewLux 1430 Ultra HTS (Perkin Elmer).
Huang R, Southall N, Wang Y, Yasgar A, Shinn P, Jadhav A, Nguyen D-T, Austin CP. 2011. The NCGC pharmaceutical collection: a comprehensive resource of clinically approved drugs enabling repurposing and chemical genomics. Sci Transl Med 3:80ps16. doi:10.1126/scitranslmed.3001862
Schwinn MK, Machleidt T, Zimmerman K, Eggers CT, Dixon AS, Hurst R, Hall MP, Encell LP, Binkowski BF, Wood K V. 2018. CRISPR-Mediated Tagging of Endogenous Proteins with a Luminescent Peptide. ACS Chem Biol 13:467-474. doi:10.1021/acschembio.7b00549
PROTOCOL TABLE (as described by Inglese et al., 2007)
SEQUENCE No. (e.g., 1, 2, 3, etc.); […] (e.g., Cells, Incubation, Reagent, etc.); VALUE; DESCRIPTION
1a; Cells; 5 uL; Use a Multidrop Combi (Thermo Scientific) to seed 350 cells/well into nine Greiner 1536 well white/solid bottom, high base, TC plates in 5 ul/well of iHSKM growth medium (GM) without dexamethasone into columns 1+2. Add metal lids with gas-exchange holes
1b; Cells; 5 uL; Use a Multidrop Combi (Thermo Scientific) to seed 350 cells/well into nine Greiner 1536 well white/solid bottom, high base, TC plates in 5 ul/well of iHSKM GM without dexamethasone + 4 ng/ml IFN-b into columns 3 - 48. Add metal lids with gas-exchange holes
2; Incubate; 1 hr; Incubate at 37 C, 5% CO2, 95% RH
[…]
(Quantitative high-throughput screening tests each substance at several concentrations.)
Regarding `NS(=O)(=O)c1ccc(N2CCCCS2(=O)=O)cc1`, the Potency entry was “inactive”.

Consider `Cc1ccc(-c2ccccc2C#N)cc1`, for which the Potency result is “inactive”.

Take `O=C(OCCN1CCOCC1)c1cccnc1Nc1cccc(C(F)(F)F)c1`: the Potency entry was “inactive”.

Turning to `CO[C@@]1(NC(=O)CSC[C@@H](N)C(=O)O)C(=O)N2C(C(=O)O)=C(CSc3nnnn3C)CS[C@@H]21`, the Potency entry was “inactive”.

For `Nc1cccc2c(N)cccc12`, the Potency entry was “inactive”.

Take `O=C1CC[C@H](C(=O)N2CCCCC2)N1`: the Potency entry was “inactive”.

`CC1CCCCN1CCCOC(=O)c1ccc(OC2CCCCC2)cc1` (stereo not given): the Potency entry is “inactive”.

For `COCCOCC(OC)OC`, the Potency entry was “inactive”.

For the compound `CCCc1ncc(C(=O)O)s1`, the Potency entry is “inactive”.

On to `CCN1CCCC1CN` (stereo not given), for which the Potency entry is “inactive”.

Consider `Cc1c(C)c2c(c(C)c1OC(=O)CCC(=O)OCCO)CC[C@@](C)(CCC[C@H](C)CCC[C@H](C)CCCC(C)C)O2`, for which the Potency result was “inactive”.

As to `CN1C(=O)CC(C)(c2ccccc2)C1=O` (stereo not given), the Potency result is “inactive”.

For `Nc1c(I)cc(I)c(C(=O)N(CCC(=O)O)c2ccccc2)c1I`, the Potency result was “inactive”.

On to `Nc1nnnn1-c1ccccc1`, for which the Potency result was “inactive”.

On to `CCCCC(CC)CNC(=O)CC(C)OC(=O)CCC(=O)O` (stereo not given), for which the Potency result is “inactive”.

Turning to `CC(=O)O[C@@H]1CC2C3CCc4cc(OC(=O)c5ccccc5)ccc4C3CCC2(C)[C@H]1OC(C)=O` (stereo not given in full), the Potency entry was “inactive”.

As for `CN(C)CCN(Cc1ccsc1)c1ccccn1`, the Potency entry is “inactive”.

Regarding `CCOC(=O)Oc1ccc(CCNC(=O)[C@H](CCSC)NC(C)=O)cc1OC(=O)OCC`, the Potency entry was “inactive”.

Turning to `COC(=O)c1cc(S(N)(=O)=O)ccc1OC`, the Potency result is “inactive”.

As for `COC(=O)c1cc(Cl)ccc1OC`, the Potency entry was “inactive”.

For `CN(C)CCOC1=Cc2ccccc2Sc2ccc(Cl)cc21`, the Potency entry was “inactive”.

For the compound `O=C(NO)c1ccccc1`, the Potency entry is “inactive”.

As to `O=C(c1cc(O)c(O)c(O)c1)c1ccc(O)c(O)c1O`, the Potency result is “inactive”.

On to `Clc1ccc2c(c1)Nc1ccccc1S2`, for which the Potency entry is “inactive”.

For `N#CSCC(=O)O`, the Potency result is “inactive”.

As for `COC(=O)c1ccc(NC(C)=O)cc1OC`, the Potency result is “inactive”.

In the case of `CC(C)(C)c1cc(C=O)cc(C(C)(C)C)c1O`, the Potency entry was “inactive”.

For `c1ccc2c(c1)CCc1ccccc1N2`, the Potency result was “inactive”.

For `CCCCCCCCCCCCCCCCCCN(C)C`, the Potency result is “inactive”.

With `O=C(O)[C@@H](O)[C@H](O)[C@H](O)[C@@H](O)C(=O)O`, the Potency result was “inactive”.

Turning to `O=S(=O)(O)c1ccc2nc(-c3ccccc3)[nH]c2c1`, the Potency result is “inactive”.

On to `CC[C@@H]([C@H](C)O)n1ncn(-c2ccc(N3CCN(c4ccc(OC[C@@H]5CO[C@@](Cn6cncn6)(c6ccc(F)cc6F)C5)cc4)CC3)cc2)c1=O`, for which the Potency result was “inactive”.

Turning to `NC(=O)C1(N2CCCCC2)CCN(CCCN2c3ccccc3CCc3ccc(Cl)cc32)CC1`, the Potency was 23.6 µM (active).

`C[N+](C)(CCOc1ccccc1)Cc1cccs1`: the Potency result is “inactive”.

Regarding `CCCCCC1Nc2cc(C(F)(F)F)c(S(N)(=O)=O)cc2S(=O)(=O)N1` (stereo not given), the Potency result was “inactive”.

Consider `CCOC(=O)NNc1nncc2ccccc12`, for which the Potency result is “inactive”.

As to `C=CCNc1nc(NCC=C)nc(N2CCN(C(c3ccc(F)cc3)c3ccc(F)cc3)CC2)n1`, the Potency result is “inactive”.

Regarding `Brc1ccccc1-c1ccccc1`, the Potency entry was “inactive”.

Take `CCOC(=O)CN1CCCC1=O`: the Potency entry was “inactive”.

`O=[N+]([O-])c1nccn1CO[C@@H](CO)[C@H](O)CO`: the Potency result was “inactive”.

(Values after PubChem BioAssay (NCATS).)
